# Test results taken from PubChem BioAssay (NCATS).
# Results filed as inconclusive are left out. Values without a mark were called inactive. The source made the active and inactive calls. Calls come from the whole dose curve; as a rule, active = well fitted cell-killing curve with a large enough effect; inconclusive = small, poorly fitted or top-dose-only effect, or effect the other way; inactive = no such curve, though single readings can be large or run the other way.
# Experiment: Quantitative High-Throughput drug screen in 47 multiple myeloma cell lines against the NCATS MIPE library collection: KMS11_JCRBsus cell viability assay (AID 1919873); note: nearly all actives have a fitted effect of over 50% in size;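 for viability (% of control): 100% = DMSO-only wells and 0% = media-only wells without cells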
# Settings: KMS11 myeloma viability, CellTiter-Glo ATP luminescence, 48 h; series mostly up to 45.8 µM; viability (% of control): at the top concentration
# Outline: (§1)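 Inhibition of viability over 48 h was scored by ATP content (CellTiter-Glo) in 500-cell wells. Zero and full viability were defined by media-only and DMSO-only wells.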
# Potency is the fitted concentration of half-maximal effect.
Structure (SMILES),Potency,viability (% of control)
CC[C@H](CC#N)OC(=O)N[C@@H](C)c1cccc(NC(=O)Nc2ccc(-c3cnco3)c(OC)c2)c1,0.372 µM (active),
Cc1ccccc1C(=O)c1ccc(Nc2ccc(Br)cc2N)cc1Cl,18.7 µM (active),
CCN1CCC(n2cc(CNc3cc(Cl)c4ncc(C#N)c(Nc5ccc(F)c(Cl)c5)c4c3)nn2)CC1,20.9 µM (active),
CCc1cccc(CC)c1NC(=O)N1Cc2[nH]nc(NC(=O)c3ccc(N4CCN(C)CC4)cc3)c2C1,1.05 µM (active),
COc1cc(N2CCN(C)CC2)ccc1Nc1nc(N)c(C(=O)c2c(Cl)cccc2Cl)s1,18.7 µM (active),
Nc1ncnc2c1ncn2[C@@H]1O[C@H](CO)[C@@H](O)[C@@H]1O,5.26 µM (active),
c1cc(OCCN2CCCCC2)cc(-c2n[nH]c3ccc(-c4ncn[nH]4)cc23)c1,16.6 µM (active),
CNc1nc(Nc2ccc(C(=O)N3CCOCC3)cc2OC)ncc1Cl,,102%
CN(CC=CC#CC(C)(C)C)Cc1cccc2ccccc12,,88.6%
O=C(C=Cc1ccc(O)cc1)c1ccc(O)cc1O,10.5 µM (active),
COc1ccc2c(c1)CC[C@H]1[C@@H]2CC[C@]2(C)[C@@H](NCCCCCCN3C(=O)C=CC3=O)CC[C@H]12,,84.3%
CCC[C@H](N[C@@H](C)C(=O)N1[C@@H]2CCCC[C@H]2C[C@H]1C(=O)O)C(=O)OCC,,91.6%
CCOC(=O)c1c(CSc2ccccc2)n(C)c2cc(Br)c(O)c(CN(C)C)c12,18.7 µM (active),
COc1cc([C@H]2Oc3cc([C@H]4Oc5cc(O)cc(O)c5C(=O)[C@H]4O)ccc3O[C@H]2CO)ccc1O,7.43 µM (active),
CC(=O)OCC(=O)[C@@]1(O)CC[C@H]2[C@@H]3CCC4=CC(=O)C=C[C@]4(C)[C@@H]3[C@@H](O)C[C@@]21C,0.235 µM (active),
Oc1ccc(C=Cc2cc(O)cc(O)c2)cc1,16.6 µM (active),

# Experiment: Quantitative High-Throughput drug screen in 47 multiple myeloma cell lines against the NCATS MIPE library collection: KMS28BM_JCRB cell viability assay (AID 1919874); note: nearly all actives have a fitted effect of over 35% in size
# Settings: CellTiter-Glo ATP, 48 h; series mostly up to 45.8 µM; viability, % of control: at the top concentration
# Outline: as §1
Structure (SMILES),Potency,"viability, % of control"
CC[C@H](CC#N)OC(=O)N[C@@H](C)c1cccc(NC(=O)Nc2ccc(-c3cnco3)c(OC)c2)c1,2.09 µM (active),
CCc1cccc(CC)c1NC(=O)N1Cc2[nH]nc(NC(=O)c3ccc(N4CCN(C)CC4)cc3)c2C1,1.18 µM (active),
Nc1ncnc2c1ncn2[C@@H]1O[C@H](CO)[C@@H](O)[C@@H]1O,0.935 µM (active),
C#CCN(C)CC1=Cc2ccccc2Oc2ccccc21,,88.8%
COc1ccc(CCN(C)CCCOc2ccc(S(=O)(=O)c3[nH]c4ccccc4c3C(C)C)cc2)cc1OC,13.2 µM (active),
N#Cc1ccc(Oc2ccc3c(c2)COB3O)cc1,,71.9%
CC(C)(O)CC(=O)NCCn1ccc2ncnc(Nc3ccc(Oc4cccc(C(F)(F)F)c4)c(Cl)c3)c21,26.4 µM (active),
CN(CC=CC#CC(C)(C)C)Cc1cccc2ccccc12,,105%
COc1ccc2c(c1)CC[C@H]1[C@@H]2CC[C@]2(C)[C@@H](NCCCCCCN3C(=O)C=CC3=O)CC[C@H]12,,127%
CO[C@H]1C=CO[C@@]2(C)Oc3c(C)c(O)c4c(O)c(c(C=NN5CCN(C)CC5)c(O)c4c3C2=O)NC(=O)C(C)=CC=C[C@H](C)[C@H](O)[C@@H](C)[C@@H](O)[C@@H](C)[C@H](OC(C)=O)[C@H]1C,,98.8% [at 15.3 µM]
CCC[C@H](N[C@@H](C)C(=O)N1[C@@H]2CCCC[C@H]2C[C@H]1C(=O)O)C(=O)OCC,,104%
CCC[C@@H](NC(=O)[C@@H]1[C@H]2CCC[C@@H]2CN1C(=O)[C@@H](NC(=O)[C@@H](NC(=O)c1cnccn1)C1CCCCC1)C(C)(C)C)C(=O)C(=O)NC1CC1,18.7 µM (active),
COc1cc([C@H]2Oc3cc([C@H]4Oc5cc(O)cc(O)c5C(=O)[C@H]4O)ccc3O[C@H]2CO)ccc1O,10.5 µM (active),
Oc1ccc(C=Cc2cc(O)cc(O)c2)cc1,,119%
